DAX1 inh-1 – inhibits human nuclear receptor DAX1; inhibition, % at 6.75 µM; HEK293 Gal4-DAX1 luciferase reporter, luminescence; actives 0.99% (n = 340,000);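 active = inhibition above the mean over all tested compounds plus 3 SD, cut at about 4.2% in these data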;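 note: inhibition shows as a rise in luminescence from relieved DAX1 repression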
DAX1 inh-2 – inhibitors of DAX1 repression of SF-1 activated StAR promoter | HEK293T StAR-luciferase reporter, SF-1/DAX-1 repression relief | inhibition, % at 6.8 µM | actives 1.1% (n = 370,000);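 active = inhibition above the mean over all tested compounds plus 3 SD, cut at about 3.6% in these data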;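 note: higher inhibition means more luminescence from relief of DAX-1 repression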
hgDAF-12 ag – activates the H. glycines DAF-12 receptor ligand-binding domain | HEK293 GAL4-hgDAF12 UAS-luciferase reporter, agonist luminescence; normalized to butyrate control | activation, % at 6.8 µM | actives 1.8% (n = 370,000);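 active = activation above a cutoff set at the mean of all screened compounds plus 3 SD, cut at about 10% in these data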
ssDAF12 agonist – activators of S. stercoralis DAF-12 nuclear receptor. HEK293 ssDAF-12/GRIP1 lit1-tk-luc reporter, luminescence; % of 3 µM dafachronic acid response. activation, % at 6.8 µM. actives 1% (n = 370,000). AID 652126;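 active = activation above the mean over all tested compounds plus 3 SD, cut at about 0.9% in these data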
hcDAF-12 act – activators of H. contortus DAF-12 nuclear receptor; actives 1.4% (n = 370,000); HEK293 hcDAF-12 lit1-tk-luc reporter, luminescence; 0% DMSO, 100% Δ7-dafachronic acid; activation, % at 6.8 µM;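 active = activation above the mean of all tested compounds plus 3 SD, cut at about 5.5% in these data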
DAX1 conf – NR0B1 (human) inhibition, confirmation; actives 87% (n = 2,400); inhibition, % at 6.8 µM; HEK293T StAR-promoter luciferase reporter, SF-1/DAX-1 repression; AID 652134; shares compounds with DAX1 inh-2;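 active = inhibition above the average of every tested compound plus 3 SD, cut at about 3.8% in these data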;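 note: active compounds raise luminescence by relieving repression of the StAR reporter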
Target sequence (P51843 whole entry, looked up): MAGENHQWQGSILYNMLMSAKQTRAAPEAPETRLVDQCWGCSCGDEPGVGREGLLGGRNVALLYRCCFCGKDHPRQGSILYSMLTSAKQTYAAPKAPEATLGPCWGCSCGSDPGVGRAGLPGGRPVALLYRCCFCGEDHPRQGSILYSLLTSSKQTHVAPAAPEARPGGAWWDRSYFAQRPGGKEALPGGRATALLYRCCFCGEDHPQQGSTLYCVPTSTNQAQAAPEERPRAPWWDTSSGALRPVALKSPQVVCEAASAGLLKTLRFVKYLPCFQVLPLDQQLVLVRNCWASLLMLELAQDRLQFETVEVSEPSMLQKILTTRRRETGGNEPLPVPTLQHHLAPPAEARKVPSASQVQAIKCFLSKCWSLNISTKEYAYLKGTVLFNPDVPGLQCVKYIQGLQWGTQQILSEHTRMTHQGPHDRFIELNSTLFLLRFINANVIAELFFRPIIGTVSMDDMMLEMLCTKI
SF1 mutant ctr – counter-screen for DAX1 inhibitors: nonselective inhibitors with SF-1 AF2 mutant; shares compounds with DAX1 inh-2; HEK293 StAR-luciferase, luminescence; inhibition, % at 6.8 µM; actives 78% (n = 2,400); AID 652136;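 active = inhibition above the mean of all tested compounds plus 3 SD, cut at about 3% in these data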
Numbers stand for hits; - = inactive; . = no result shown. A selection: hits, their analogues and other compounds. The true share with any hit is near 4.1%.

SMILES	DAX1 inh-1	DAX1 inh-2	hgDAF-12 ag	ssDAF12 agonist	hcDAF-12 act	DAX1 conf	SF1 mutant ctr
CCCCCc1c(-c2cccc(OC)c2)ncn1CCc1ccccc1OC	.	-	-	-	-	.	.
CCCCCCCCN1C(=O)[C@@H](CC(=O)NCCCCc2ccccc2)C[C@@]2(C(=O)OC)C1=C[C@H](C1CCCC1)O[C@@H]2C	.	-	-	-	-	.	.
CC(C)C[C@@H](CN1CCC[C@@H]1CN1C(=S)NC[C@@H]1Cc1ccc(O)cc1)N1C[C@H](Cc2ccc(O)cc2)N(CCc2ccccc2)C1=S	.	4.7	-	-	-	-	-
C=CCNc1nc(NCc2ccc(NC(C)=O)cc2)c2sc(-c3ccccc3)cc2n1	.	6.4	12	2.0	-	7.8	5.7
CC(C)(C)c1csc(NC(=O)C2=COCCO2)n1	-	6.6	11.6	-	-	8.2	5.3
CC(=O)Nc1sc2c(c1C#N)CCCCC2	-	-	-	-	-	.	.
Cc1nn(-c2ccccc2)c(Cl)c1/C=N/NC(=O)c1ccn[nH]1	-	14	13	-	5.8	8.8	5.8
CCOc1ccc(OCc2cccc(C(=O)N3CCOCC3)c2)cc1	-	5.8	-	1.4	-	11	7.7
O=C1CCCC/C1=N\Nc1ccc(OCc2ccccc2)cc1	-	-	-	-	-	.	.
COc1ccc(-c2coc3cc(O)ccc3c2=O)cc1O	-	5.0	13	-	-	6.5	3.3
CCCC(=O)Nc1ccc(NC(=O)c2ccccc2)nc1	-	4.7	-	-	-	13	6.6
CC1=C(C(=O)OC2CCCC2)C(c2coc3ccc(C)cc3c2=O)C2=C(CCCC2=O)N1 (stereo not drawn)	-	-	-	-	-	.	.
CCOC(=O)[C@@]12CN(C(=O)OC(C)(C)C)CC=C1N(Cc1ccc(OC)cc1)C(=O)[C@H]2CC(=O)N1CCN(C(=O)C2CC2)CC1	.	-	-	-	-	.	.
O=C(NCc1ccccc1Cl)C1CCN(C(=O)c2ccc(F)cc2)CC1	-	-	-	-	-	.	.
O=C(NCc1ccco1)c1ccc2sc([C@@H]3O[C@H](CO)[C@H](O)[C@H](O)[C@H]3O)nc2c1	.	-	-	-	-	.	.
O=C(COc1ccc(Cl)cc1Br)NC(=O)NC1CCCC1	-	8.0	13	-	-	7.9	5.3
OC(c1ccc(Cl)cc1)c1ncc(-c2ccccc2Cl)[nH]1 (stereo not drawn)	.	-	-	-	-	.	.
Cc1ccc(CNC(=O)CCNS(=O)(=O)c2cccc3nsnc23)cc1	-	-	-	-	-	.	.
O=C(c1ccc(-c2ccccc2Cl)o1)N1CCC1	-	5.1	-	-	-	5.7	4.3
CCOC(=O)C1CCN(C(=O)C2(NC(=O)NC3CCCCC3)CCCCC2)CC1	-	-	-	-	-	.	.
Cc1ccc(OCc2cc(C(=O)N(CCO)Cc3cccs3)no2)cc1C	-	5.1	-	-	-	6.1	3.7
C=CCn1c(=O)c2ccccc2n2c(SCC(=O)O)nnc12	-	-	-	-	-	.	.
CC(C)(C)c1ccc(C(=O)/C=C2\NC(=O)CS2)cc1	-	5.2	12	-	6.1	18	9.2
CC1(C)N=C(N)N=C(N)N1c1cccc(C#N)c1	-	-	-	-	-	.	.
CCCN1CCCCC(NC(=O)c2ccc3ccccc3c2)C1=O (stereo not drawn)	.	-	-	-	-	.	.
SMILES	DAX1 inh-1	DAX1 inh-2	hgDAF-12 ag	ssDAF12 agonist	hcDAF-12 act	DAX1 conf	SF1 mutant ctr
O=C(c1ccc2c(Cl)c3c(nc2c1)CCCC3)N1CCC(N2CCCCC2)CC1	-	9.0	-	-	-	7.0	6.1
Cc1cc(C)cc(C(=O)Nc2ccc(N3CCCC3)cc2)c1	-	4.5	12	-	-	13	5.8
COc1ccc(/C=N/Nc2ncccc2[N+](=O)[O-])c(OC)c1	-	5.0	-	-	-	15.4	8.9
CCC(=O)NCc1csc(-c2cccs2)n1	-	-	-	-	-	.	.
Cc1ccnc(NC(=O)CNC(=O)c2sc3ccccc3c2Cl)c1	-	10	-	-	-	11	7.2
Cc1ccnc(NC(=O)CCNC(=O)c2ccc(Cl)cc2)c1	-	5.1	11.3	-	-	14.0	7.0
O=C(NCCS(=O)(=O)NCCc1ccccc1)c1ccccc1	-	4.7	-	-	-	-	-
Cc1ccc(OCc2csc(N)n2)cc1	-	5.1	-	-	-	-	-
O=C(N/N=C/c1ccncc1)c1cccs1	-	.	.	.	.	.	.
COc1cccc(-c2cc(NC=O)c3ncc(-c4ccc(F)c(Cl)c4)n3c2)c1	.	-	-	-	-	.	.
CC(C)C[C@@H]1Cc2[nH][nH]c(=O)c2[C@H](C(C)C)O1	.	-	-	-	-	.	.
Cc1cccc(C(=O)Nc2nnc(SCC(=O)NCc3ccco3)s2)c1	-	5.6	-	-	-	-	-
O=C(/C=C/c1ccc(Cl)c(Cl)c1)N1CCc2ccccc21	-	-	-	-	-	.	.
CCOC(=O)c1c(C)[nH]c(N=Nc2cccc(C)c2)c1C	-	4.6	-	-	-	8.8	3.9
NS(=O)(=O)c1ccc(CNC(=O)/C=C/c2c(F)cccc2Cl)cc1	-	-	-	-	-	.	.
O=C(CCCN1C(=O)S/C(=C\C=C\c2ccccc2)C1=O)Nc1ccc(C(=O)O)cc1	-	-	-	-	-	.	.
O=C(Nc1nnc(SCc2ccccc2F)s1)C1=COCCO1	-	5.8	-	-	-	6.4	-
Cc1cccc(NC(=O)CCc2c(C)nn(-c3ccc(N4CCOCC4)nn3)c2C)c1	-	-	-	-	-	.	.
COC(=O)c1scc(C)c1NC(=O)c1ccc(Cl)cc1	-	.	.	.	.	.	.
CC(C)C[C@@H](CN1CCCC1CN1C(=S)NC[C@@H]1Cc1ccc(O)cc1)N1C[C@H](Cc2ccc(O)cc2)N(CC2CCCCCC2)C1=S (stereo partly drawn)	-	6.3	-	-	-	-	-
COc1cc(C)ccc1OCc1cc(C(=O)N2CCN(C3CCCCC3)CC2)no1	-	5.7	11	-	-	5.7	3.8
O=C(Nc1cccc(-c2ccc(N3CCOCC3)nn2)c1)c1ccccc1	-	4.7	-	-	-	-	-
COC(=O)[C@]12C[C@H](CC(=O)NCc3ccccc3)C(=O)N(CCC3=CCCCC3)C1=C[C@H](COCc1ccccc1)O[C@@H]2C	.	-	-	-	-	.	.
CCOc1ccc(NC(=O)c2ccco2)cc1S(=O)(=O)N1CCCC1	-	5.1	-	-	-	-	-
CCOC(=O)C(NC(=O)Nc1ccc(Cl)cn1)(Oc1ccc(F)cc1)C(F)(F)F (stereo not drawn)	-	4.8	-	-	-	4.0	3.2
COC(=O)c1cc(-c2cc(Cl)ccc2OC)c(=O)n2c1CCC2	.	-	-	-	-	.	.
O=C(Nc1ccc(Br)cc1Cl)c1ccc2c(=O)n3c(nc2c1)CCC3	-	5.1	-	-	-	5.2	2.9
CCN(CC)CCN1C(=O)C(=O)/C(=C(/O)c2c(C)[nH]c(C(=O)OC)c2C)C1c1ccc(C)o1 (stereo not drawn)	-	-	-	-	-	.	.
